Data published in PubChem BioAssay AID1159580 (chemical genetic matrix, 2015).
“And” between values parts separate entries of the source, which are not always exact repeats. Identical values can stand only once. Out of some 5,500 compounds screened, about 2,000 (36%) were called active. Another 18% or so got no clear call; they are omitted. Cut-off read from the data, not from the text of the source: active = normalized growth mostly below about 0.91 (no sharp cut-off); inconclusive = no clear call, values can overlap the other calls; inactive = mostly above about 0.92. This is one part of the list.

Assay: chemical genetic growth profiling, strain panel (AID 1159580);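 note: tested at 20 µM; growth read once vehicle control cultures reached saturation at 30 °C; 1 = growth at the plate median or of vehicle wells; lower values mean less growth of the strain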
Details: S. cerevisiae deletion strains, growth OD

Measured: normalized growth

CC1(C)NC(=O)N(c2ccc([N+](=O)[O-])c(C(F)(F)F)c2)C1=O
inactive: locus YAL013W, strain DEP1, active compounds read low 1.01 and 0.99 | locus YAL021C, strain ccr4, active compounds read low 1.02 | locus YAL026C, strain drs2, active compounds read low 0.983 | locus YAL030W, strain snc1, active compounds read low 0.99 | locus YAL040C, strain CLN3, active compounds read low 1.05 | locus YBL061C, strain skt5, active compounds read low 0.98 | locus YBR009C, strain hhf1, active compounds read low 0.982 | locus YBR021W, strain FUR4, active compounds read low 1.02 | locus YBR023C, strain chs3, active compounds read low 0.987 | locus YBR171W, strain sec66, active compounds read low 0.98 | locus YBR229C, strain ROT2, active compounds read low 1.01 | locus YBR231C, strain swc5, active compounds read low 0.989 | locus YBR279W, strain paf1, active compounds read low 0.994 | locus YCL011C, strain gbp2, active compounds read low 0.985 | locus YCL016C, strain dcc1, active compounds read low 0.986 | locus YCL029C, strain bik1, active compounds read low 0.967 | locus YCL061C, strain MRC1 (second series), active compounds read low 1 | locus YCL061C, strain MRC1, active compounds read low 0.976 | locus YCL069W, strain vba3, active compounds read low 0.98 | locus YCR088W, strain abp1, active compounds read low 0.982 | locus YDL005C, strain med2, active compounds read low 0.993 | locus YDL035C, strain GPR1, active compounds read low 1 | locus YDL040C, strain nat1, active compounds read low 0.984 | locus YDL074C, strain BRE1, active compounds read low 1.02 | locus YDL101C, strain DUN1, active compounds read low 1.01 | locus YDL134C, strain PPH21, active compounds read low 1.02 | locus YDL185W, strain tfp1, active compounds read low 0.977 | locus YDL192W, strain arf1, active compounds read low 0.983 | locus YDR001C, strain nth1, active compounds read low 0.985 | locus YDR069C, strain doa4, active compounds read low 0.99 | locus YDR101C, strain arx1, active compounds read low 0.982 | locus YDR137W, strain rgp1, active compounds read low 0.894 | locus YDR150W, strain NUM1, active compounds read low 1.03 | locus YDR159W, strain sac3, active compounds read low 0.985 | locus YDR162C, strain NBP2, active compounds read low 1 | locus YDR195W, strain ref2 0.975 | locus YDR297W, strain sur2, active compounds read low 0.99 | locus YDR318W, strain mcm21, active compounds read low 0.994 | locus YDR334W, strain swr1, active compounds read low 0.989 | locus YDR335W, strain msn5, active compounds read low 0.994 | locus YDR363W, strain ESC2, active compounds read low 0.975 | locus YDR388W, active compounds read low 0.983 | locus YDR392W, strain spt3, active compounds read low 0.998 | locus YDR502C, strain sam2, active compounds read low 0.984 | locus YEL003W, strain gim4, active compounds read low 0.985 | locus YEL037C, strain rad23, active compounds read low 0.988 | locus YEL061C, strain CIN8 (second series), active compounds read low 0.989 | locus YEL061C, strain CIN8, active compounds read low 0.999 | locus YER002W, strain NOP16, active compounds read low 0.996 | locus YER015W, strain faa2, active compounds read low 0.971 | locus YER016W, strain bim1, active compounds read low 0.983 | locus YER110C, active compounds read low 0.971 | locus YER111C, strain swi4, active compounds read low 0.985 | locus YER155C, strain BEM2 (second series), active compounds read low 0.987 | locus YER155C, strain BEM2, active compounds read low 0.996 | locus YER167W, strain BCK2, active compounds read low 1.01 | locus YFR010W, strain ubp6, active compounds read low 0.985 | locus YGL078C, strain dbp3, active compounds read low 0.986 | locus YGL086W, strain mad1, active compounds read low 0.992 | locus YGL167C, strain pmr1, active compounds read low 0.983 | locus YGL173C, strain kem1, active compounds read low 0.976 | locus YGL227W, strain vid30, active compounds read low 0.973 | locus YGL240W, strain doc1, active compounds read low 0.98 | locus YGL248W, strain PDE1, active compounds read low 1.01 | locus YGL253W, strain hxk2, active compounds read low 0.985 | locus YGR078C, strain PAC10, active compounds read low 1.01 and 0.981 | locus YGR135W, strain pre9, active compounds read low 0.98 | locus YGR229C, strain SMI1, active compounds read low 1.02 | locus YGR252W, strain gcn5, active compounds read low 0.978 | locus YHR013C, strain ard1, active compounds read low 0.97 | locus YHR027C, strain rpn1, active compounds read low 0.984 | locus YHR030C, strain SLT2, active compounds read low 1.01 and 0.984 | locus YHR079C, strain IRE1 (second series), active compounds read low 0.988 | locus YHR079C, strain IRE1, active compounds read low 1 | locus YHR094C, strain hxt1, active compounds read low 0.986 | locus YHR129C, strain ARP1, active compounds read low 1.01 | locus YHR142W, strain chs7, active compounds read low 0.986 | locus YHR200W, strain rpn10, active compounds read low 0.987 | locus YIL066C, strain RNR3, active compounds read low 1.02 | locus YIL073C, strain SPO22, active compounds read low 1 | locus YIL125W, strain kgd1, active compounds read low 0.986 | locus YIR030C, strain dcg1, active compounds read low 0.983 | locus YJL092W, strain hpr5, active compounds read low 0.978 | locus YJL095W, strain BCK1 (second series), active compounds read low 0.982 | locus YJL095W, strain BCK1, active compounds read low 0.991 and 1 | locus YJL115W, strain asf1, active compounds read low 0.992 | locus YJL129C, strain trk1, active compounds read low 0.991 | locus YJL134W, strain LCB3, active compounds read low 1.01 | locus YJL154C, strain vps35, active compounds read low 0.988 | locus YJL164C, strain tpk1, active compounds read low 0.985 | locus YJL166W, strain qcr8, active compounds read low 0.986 | locus YJL168C, strain set2, active compounds read low 0.987 | locus YJL187C, strain SWE1 (second series), active compounds read low 1.01 | locus YJL187C, strain SWE1, active compounds read low 0.981 | locus YJR043C, strain POL32, active compounds read low 1 | locus YJR066W, strain TOR1, active compounds read low 0.956
